Experimental data: PubChem BioAssay (NCI)
Values joined by “and” are separate entries in the source; they are usually repeats but may differ in a detail not shown here. Equal values may be shown once. About 83,000 compounds went through this panel and 20% of them were active in at least one assay; those are over-represented in the sample as a whole.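 The endpoint reported here, percent growth, reads 100 for growth as untreated, 0 for no net growth and -100 for all cells dead.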 Active and inactive are the calls of the source. How the source made its calls: active means growth percent below 10; inactive means the rest.

These compounds were tested on MDA-MB-468 breast (assay: NCI-60 one-dose screen, 48 h (100 = growth as untreated, 0 = no growth, -100 = all killed)). Conditions: 10 µM unless noted.
In the case of `O=S(=O)(O)c1cccnc1`, the growth is reported as 124% (inactive).
`COc1cc(OC)cc(C(=O)C[n+]2cccc3cc[nH]c32)c1` was tested, and the growth was 90.9% (inactive).
`C[C@]12CCc3c(ccc4cc(O)ccc34)[C@@H]1C[C@H](O)[C@@H]2O` was tested, and the growth was 100% (inactive).
`Clc1ccc(Sc2cnc(-c3ccccc3)o2)cc1` was tested, and the growth was 111% (inactive).
For `C#Cc1nc(C2=C(C)C(=O)/C(=N/OC(C)=O)C2)cs1`, the growth was 69.9% (inactive).
With `O=C(CCl)c1ccc2c(c1)Nc1ccccc1S2` the growth was 75.7% (inactive) and 64.9% (inactive).
With `COc1cc(/C=C/c2cc(/C=C/c3ccc(O)c(OC)c3)n(C(=O)Nc3ccc(C)cc3C)n2)ccc1O` the growth was -30.3% (active).
In the case of `O=C(OCc1ncc(-c2ccc(C(F)(F)F)cc2)c(NC2CCCCCC2)n1)c1c(F)c(F)c(F)c(F)c1F`, the growth is reported as 16.9% (inactive).
With `CCOC(=O)C1C(=O)C=C(c2cc(OC)c(OC)c(OC)c2)CC1c1sc(N(C)Cc2ccccc2)nc1Cl` (centres undefined) the growth was 71.2% (inactive).
With `COc1cccc(/C=N/NC(=O)c2ccccc2N2CCCC2)c1O` the growth was 0.775% (active).
In the case of `COC(=O)[C@H](CSC)N(C)C(=O)[C@@H]1CSSC[C@@H](NC(=O)c2nc3ccccc3cc2O)C(=O)NCC(=O)N1C`, the growth is reported as 61.3% (inactive).
In the case of `Cn1ccnc1C(=O)/C=C/c1ccc(CC(=O)Nc2ccc(Cl)cc2)cc1`, the growth is reported as -15.4% (active).
`CC(=O)Oc1ccc(/C=N/NC(N)=S)nc1` was tested, and the growth was -13.9% (active).
With `Cc1c(C(=O)NC(Cc2ccccc2)C(O)C(=O)NCc2ccc(F)cc2)[nH]c2ccccc2c1=O` (centres undefined) the growth was 99.4% (inactive).
